Laboratory results: the supplement of paper PMC13380429

System: Vero E6 infected with SARS-CoV-2
Test: inhibition of SARS-CoV-2 cytopathic effect; higher = more antiviral protection, active = above 15
Details: 48 h

Measured: inhibition of SARS-CoV-2 cytopathic effect

CC(C)c1cccc2c1OC(C(C)C)C(=S)N2CC(=O)O (stereo not given)
inactive: 1 nM -0.74% | 8.33 nM 3.31% | 100 nM 1.03% | 833.33 nM 1.02% | 10000 nM -0.31%

C[C@H](Nc1ncnc2[nH]cnc12)c1nc2ccc(F)cc2c(=O)n1-c1ccccc1 [acalisib]
inactive: 1 nM 0.46% | 8.33 nM -0.64% | 100 nM 0.1% | 833.33 nM -0.64% | 10000 nM -5.35%

COc1ccc(-c2nc3cc(C4=NNC(=O)CC4C)ccc3[nH]2)cc1 (stereo not given) [pimobendan]
inactive: 1 nM 2.75% | 8.33 nM -1.84% | 100 nM -1.74% | 833.33 nM -1.51% | 10000 nM -0.67%

CC(=O)NO [acetohydroxamic-acid]
inactive: 1 nM 4.31% | 8.33 nM 3.09% | 100 nM -3.04% | 833.33 nM 2.55% | 10000 nM 3.32%

Cc1cnc(-c2cnc(NCCNc3ccc(C#N)cn3)nc2-c2ccc(Cl)cc2Cl)[nH]1
inactive: 1 nM 2.72% | 8.33 nM 3.19% | 100 nM -2.16% | 833.33 nM 3.98% | 10000 nM 12.1%

CC[C@H](/C=C/[C@@H](C)[C@H]1CC[C@H]2[C@@H]3CC=C4C[C@@H](O)CC[C@]4(C)[C@H]3CC[C@]12C)C(C)C [Stigmasterol (Stigmasterin)]
inactive: 1 nM 0.05% | 8.33 nM -0.75% | 100 nM 0.44% | 833.33 nM 0.29% | 10000 nM -0.01%

CC(COc1ccccc1)NC(C)C(O)c1ccc(O)cc1 (stereo not given) [isoxsuprine]
inactive: 1 nM 0.69% | 8.33 nM 2% | 100 nM -0.95% | 833.33 nM 1.95% | 10000 nM -1.14%

CC(C)(C)NC[C@H](O)c1ccc(O)cc1Cl [meluadrine]
inactive: 1 nM -1.16% | 8.33 nM 1.91% | 100 nM 1.61% | 833.33 nM -2.53% | 10000 nM -3.94%

COc1ccc2c(c1)/C(=C/c1cnc[nH]1)C(=O)N2
inactive: 1 nM 0.21% | 8.33 nM -1.7% | 100 nM -1.87% | 833.33 nM 4.89% | 10000 nM 6.28%

N#C/C(=C\c1ccc(O)c(O)c1)C(=O)OCCc1cccs1
inactive: 1 nM 1.43% | 8.33 nM 1.78% | 100 nM 7.36% | 833.33 nM -1.53% | 10000 nM 1.2%

Cc1c(C(=O)NN2CCCCC2)nn(-c2ccc(Cl)cc2Cl)c1-c1ccc(Cl)cc1 [rimonabant]
inactive: 1 nM -1.86% | 8.33 nM 1.55% | 100 nM -0.12% | 833.33 nM 0.01% | 10000 nM -3.44%

CC(C)NCCCn1c(Sc2cc3c(cc2I)OCO3)nc2c(N)ncnc21
inactive: 1 nM -3.36% | 8.33 nM -0.68% | 100 nM -0.95% | 833.33 nM -7.21% | 10000 nM -3.3%

Nc1nc(=O)c2c([nH]1)NCC(CNc1ccc(C(=O)N[C@@H](CCC(=O)O)C(=O)O)cc1)N2C=O (stereo not given in full) [leucovorin]
inactive: 1 nM -3.4% | 8.33 nM -3.52% | 100 nM -0.89% | 833.33 nM 1.42% | 10000 nM -0.745%

NCCCC(O)(P(=O)(O)O)P(=O)(O)O [alendronate]
inactive: 1 nM -2.08% | 8.33 nM -1.44% | 100 nM 0.15% | 833.33 nM -0.56% | 10000 nM -0.44%

O=C(Nc1ccc(C(F)(F)F)cn1)N1CCN(c2ncccc2C(F)(F)F)CC1
inactive: 1 nM -2.83% | 8.33 nM 0.93% | 100 nM 1.25% | 833.33 nM 1.49% | 10000 nM -0.71%

C[C@H](CCC(=O)NCCS(=O)(=O)O)[C@H]1CC[C@H]2[C@@H]3[C@H](O)C[C@@H]4C[C@H](O)CC[C@]4(C)[C@H]3C[C@H](O)[C@]12C [taurocholate]
inactive: 1 nM -8.93% | 8.33 nM -4.1% | 100 nM -6.72% | 833.33 nM -7.82% | 10000 nM -8.38%

O=C(O)CCCC[C@@H]1SC[C@@H]2NC(=O)N[C@@H]21 [biotin]
inactive: 1 nM 1.38% | 8.33 nM 1.22% | 100 nM -1.51% | 833.33 nM 0.93% | 10000 nM 1.95%

CC1CCc2c(N3CCC(O)CC3)c(F)cc3c(=O)c(C(=O)O)cn1c23 (stereo not given) [nadifloxacin]
inactive: 1 nM 3.29% | 8.33 nM 1.42% | 100 nM 0.26% | 833.33 nM 3.52% | 10000 nM 2.69%

OCc1ccc(O[C@@H]2O[C@H](CO)[C@@H](O)[C@H](O)[C@H]2O)cc1 [gastrodin]
inactive: 1 nM -0.38% | 8.33 nM -2.3% | 100 nM -2.66% | 833.33 nM -2.37% | 10000 nM -4.3%

CNC1CC(c2ccc(Cl)c(Cl)c2)c2ccccc21 (stereo not given) [indatraline]
inactive: 1 nM -0.39% | 8.33 nM 0.4% | 100 nM 0.7% | 833.33 nM -3.42% | 10000 nM -10.8%

COc1ccc(S(=O)(=O)N2CCC[C@H]2C(=O)Nc2cc(C)cc(C)c2)cc1
inactive: 1 nM -4.61% | 8.33 nM -4.21% | 100 nM -5.02% | 833.33 nM -4.87% | 10000 nM 1.64%

CN(C)c1ccccc1CN1CCCN(Cc2ccccc2N(C)C)C1c1ccncc1
active: 10000 nM 21%
inactive: 1 nM 0.09% | 8.33 nM 1.84% | 100 nM 0.14% | 833.33 nM 0.48%

CCOC(=O)Nc1ccc2c(c1)N(C(=O)CCN1CCOCC1)c1ccccc1S2 [moracizine]
inactive: 1 nM 0.84% | 8.33 nM 3.43% | 100 nM -0.23% | 833.33 nM 2.61% | 10000 nM 5.32%

Cc1cccc2c1CC[C@H](CN1CCC(c3c(Cl)cccc3Cl)CC1)C[C@@H]2O
inactive: 1 nM -2.92% | 8.33 nM 0.72% | 100 nM 4.25% | 833.33 nM 1.11% | 10000 nM -8.51%

CC(C)CN(C[C@@H](O)[C@H](Cc1ccccc1)NC(=O)O[C@H]1CO[C@H]2OCC[C@H]21)S(=O)(=O)c1ccc(N)cc1 [darunavir]
inactive: 1 nM -2.41% | 8.33 nM -2.86% | 100 nM -0.7% | 833.33 nM 0.44% | 10000 nM -1.15%

O=C(O)c1cccnc1C(=O)O [quinolinic-acid]
inactive: 1 nM 1.12% | 8.33 nM -1.19% | 100 nM 0.73% | 833.33 nM -1.65% | 10000 nM -4.35%

C=C[C@]1(C)CC[C@@H](C(=C)C)C[C@H]1C(=C)C [beta-elemene]
inactive: 1 nM 2.14% | 8.33 nM 1.03% | 100 nM 0.39% | 833.33 nM 0.7% | 10000 nM 0.82%

c1ccc2[nH]c(-c3cscn3)nc2c1 [tiabendazole]
inactive: 1 nM 2.1% | 8.33 nM 1.24% | 100 nM -0.24% | 833.33 nM 0.7% | 10000 nM -0.19%

COCC1=C(C(=O)O)N2C(=O)[C@@H](NC(=O)/C(=N\OC)c3csc(N)n3)[C@H]2SC1 [cefpodoxime]
inactive: 1 nM -1.12% | 8.33 nM -1.09% | 100 nM -1.76% | 833.33 nM -0.98% | 10000 nM -1.12%

CCCCN(CCCC)CCCOC(=O)c1ccc(N)cc1 [butacaine]
inactive: 1 nM 1.8% | 8.33 nM 5.07% | 100 nM 2.1% | 833.33 nM -1.71% | 10000 nM -2.04%

CS(=O)(=O)Oc1ccc2c(NC(N)=O)c(C(=O)c3ccc(Cl)cc3Cl)oc2c1 [lirimilast]
inactive: 1 nM -4.96% | 8.33 nM -9.08% | 100 nM -8.83% | 833.33 nM -12.5% | 10000 nM -5.64%

O=C(O)c1cc(/N=N/c2ccc(O)c(C(=O)O)c2)ccc1O [olsalazine]
inactive: 1 nM 1.15% | 8.33 nM 2.03% | 100 nM 0.75% | 833.33 nM 2.78% | 10000 nM 1.21%

CS(=O)(=O)c1ccc([C@@H](CC2CCCC2)C(=O)Nc2nccs2)cc1
inactive: 1 nM -0.6% | 8.33 nM -1.12% | 100 nM 1.31% | 833.33 nM 1.71% | 10000 nM 1.96%

CC(C)c1cccc2c(-c3ccccc3)cc(-c3ccc(-c4ccc(C(=O)O)cc4)[nH]3)nc12
inactive: 1 nM 5.04% | 8.33 nM 4.89% | 100 nM 3.09% | 833.33 nM 5.27% | 10000 nM 3.56%

CC(=O)SC[C@@H](Cc1ccccc1)C(=O)NCC(=O)OCc1ccccc1 (racemic) [racecadotril]
inactive: 1 nM 1.48% | 8.33 nM 1.8% | 100 nM 0.82% | 833.33 nM 1.15% | 10000 nM -5.3%

CN(CCCN1c2ccccc2CCc2ccccc21)CC(=O)c1ccc(Cl)cc1 [lofepramine]
inactive: 1 nM 2.35% | 8.33 nM -0.58% | 100 nM 1.56% | 833.33 nM 2.86% | 10000 nM 0.69%

Cc1cccc(NC(=O)CN2CCC(c3ccccn3)CC2)c1
inactive: 1 nM 1.23% | 8.33 nM 1.06% | 100 nM -0.12% | 833.33 nM 0% | 10000 nM 3.09%

NCC1OC(C23CC4CC(CC(C4)C2)C3)Cc2c1ccc(O)c2O (stereo not given)
inactive: 1 nM 0.67% | 8.33 nM 0.56% | 100 nM 2.31% | 833.33 nM 1.57% | 10000 nM -6.39%

CC1(C)CC[C@]2(C(=O)O)CC[C@]3(C)[C@H](C(=O)C=C4[C@@]5(C)C=C(C#N)C(=O)C(C)(C)[C@@H]5CC[C@]43C)[C@@H]2C1 [bardoxolone]
inactive: 1 nM -1.22% | 8.33 nM -1.62% | 100 nM 2.92% | 833.33 nM 3.36%
active: 10000 nM 28.9%

Cn1cc([S+](C)[O-])c(=O)c2ccc(F)cc21 (stereo not given) [flosequinan]
inactive: 1 nM -1.94% | 8.33 nM -0.91% | 100 nM 0.34% | 833.33 nM 2.01% | 10000 nM 0.19%
